Screens deposited in PubChem BioAssay by National Center for Advancing Translational Sciences (NCATS).
Only some compounds are listed: those with a hit (about 11% of all), similar ones and a draw of the others.
ALDH1A1 inh = qHTS Assay for Inhibitors of Aldehyde Dehydrogenase 1 (ALDH1A1) | AID 1030, 2008 | 220,000 compounds, 7.3% hits | Potency, µM (top dose mostly 75.3 µM), inactives show at the top dose activity, negative = inhibition, hits mostly inhibitors | Aldehyde dehydrogenase 1A1 (Homo sapiens), P00352 | Purified ALDH1A1, NADH fluorescence, propionaldehyde substrate;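 further: potency means the concentration at half of the fitted maximal effect; plate controls were no enzyme wells and a reference inhibitor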
Target sequence (P00352 whole entry, looked up): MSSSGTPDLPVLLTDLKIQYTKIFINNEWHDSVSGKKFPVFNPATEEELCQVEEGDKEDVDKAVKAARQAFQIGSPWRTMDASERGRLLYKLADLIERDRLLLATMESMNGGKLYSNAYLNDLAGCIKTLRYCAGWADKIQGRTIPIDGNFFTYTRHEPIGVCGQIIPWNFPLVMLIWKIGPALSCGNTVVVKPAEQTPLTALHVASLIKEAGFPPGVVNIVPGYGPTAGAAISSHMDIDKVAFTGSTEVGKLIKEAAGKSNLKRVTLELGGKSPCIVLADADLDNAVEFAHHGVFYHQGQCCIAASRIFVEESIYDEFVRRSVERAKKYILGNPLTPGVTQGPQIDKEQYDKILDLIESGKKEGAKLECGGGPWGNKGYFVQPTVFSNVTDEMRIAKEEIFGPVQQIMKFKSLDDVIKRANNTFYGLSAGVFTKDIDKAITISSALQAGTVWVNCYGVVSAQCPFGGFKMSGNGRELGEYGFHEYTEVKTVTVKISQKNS
HPGD block = qHTS Assay for Inhibitors of HPGD (15-Hydroxyprostaglandin Dehydrogenase). 15-hydroxyprostaglandin dehydrogenase [NAD(+)] (Homo sapiens), P15428. purified HPGD, NADH fluorescence kinetic, PGE2 substrate. Potency, µM, for inactives: at the top dose activity change, negative = inhibition, hits mostly inhibitors. 150,000 compounds, 4.3% hits. AID 894, 2007; further: potency means the concentration at half of the fitted maximal effect
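NADH formation kinetics: reaction with 30 uM PGE2 and 1 mM NAD+ (final), 20 nM enzyme, Tris-HCl pH 8 with Tween 20, after 15 min compound preincubation at room temperature. Fluorescence change, last versus first of five reads.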
PNC assembly inh = High Content Assay for Compounds that inhibit the Assembly of the Perinucleolar Compartment | 140,000 compounds, 3.1% hits | PC3M PTB-GFP, PNC prevalence imaging, 16 h; active compounds read low | activity change (PNC), negative = inhibition, % at 10 µM;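 active means readout at or below -70, meaning at least 70% loss of cells showing the perinucleolar compartment, a nuclear body marking cancer cells; inconclusive means readout between -30 and a set limit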;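 further: plate controls were DMSO wells for no effect and camptothecin positive control wells for full effect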
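Read-out is percentage of cells bearing a perinucleolar compartment, from automated 20x imaging of fixed, Hoechst-stained PC3M PTB-GFP cells. Cells were seeded 4 h, then exposed 16 h to compound (23 nl of library stock) in duplicate plates.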
* = called active by the depositor; ? = inconclusive; / = no result shown; [ ] = another dose, or the depositor's remark. Unless noted, the call rests on the fitted dose curve; in most records, active means well fitted inhibition curve with a large enough effect (not every such curve was filed as active); inconclusive means small, poorly fitted or top-dose-only effect, or another doubt; inactive means no such curve, though single readings can be large or run the other way. Unless noted, on the % scale 0 is the no-effect control and ±100 the full control effect.

SMILES	ALDH1A1 inh	HPGD block	PNC assembly inh
CCOC(=O)N1CCN(C(=O)CNC2CCCCCCC2)CC1	-5%	/	/
CC(C)=N[C@H](C(=O)O)C(C)(C)S	?	-6%	/
Cc1ccc(O)c(-c2cc(C(=O)Nc3ccc(S(=O)(=O)N4CC(C)OC(C)C4)cc3)[nH]n2)c1 (stereo unspecified)	3%	13µM*	9
CCOC(=O)c1c(-c2ccc(C)cc2)csc1/N=C/N(C)C	0%	/	/
O=C(COC(=O)CCc1ccc(S(=O)(=O)N2CCOCC2)cc1)NCc1ccc(Cl)cc1	-12%	/	/
CCCCCCNc1nc(Cl)nc(NC(C)(C)CO)n1	-1%	/	/
Cc1ccc(S(=O)(=O)c2c(C)cc(C)nc2Cl)c(C)c1	8%	-22%	-3
Cc1cc(=O)[nH]c(=S)n1-c1ccccc1	?	-1%	-122*
Cc1ccc(C(=O)NC(N(C)C)C(Cl)(Cl)Cl)cc1 (stereo unspecified)	4%	/	/
COc1ccc(NC(=O)C2(c3ccc(NC(=O)c4ccc(C)cc4)cc3)CCCC2)cc1	-8%	?	7
COc1ccc(NC(=O)Cc2ccccc2)cn1	-2%	/	/
CS(=O)(=O)N1CCN(C(=O)Cc2ccccc2Cl)CC1	10%	/	/
CCC1=Nc2ccccc2NC2=C1C(=O)CCC2	11µM*	-20%	-29
O=C1CC(c2ccc(F)cc2)CC2=C1C(c1ccc([N+](=O)[O-])o1)Nc1ccccc1N2 (stereo unspecified)	-5%	/	/
C=CCN(CC=C)S(=O)(=O)c1ccc(NC(=S)NC(=O)Cc2ccc(OC)cc2)cc1	-8%	-12%	20
Cc1nn(Cc2cccc(C(=O)N3CCCC(C)C3)c2)c(C)c1[N+](=O)[O-] (stereo unspecified)	?	14µM*	?
CCN(CC)S(=O)(=O)c1cccc(-c2nnc(-c3ccc(C)cc3)o2)c1	11µM*	-23%	?
Cn1c(=O)c([N+](=O)[O-])c(NCc2ccccc2)c2ccccc21	16µM*	6.3µM*	?
CCN1CCc2c(sc(NC(=O)Nc3ccc(Cl)c(Cl)c3)c2C(N)=O)C1	-1%	-17%	-118*
CCCc1cc(C(=O)Nc2cccnc2)no1	-19%	-17%	-106*
Cc1ccc(CNC(=O)CN2CCCC(C)C2)cc1 (stereo unspecified)	-1%	14µM*	4
C=CCn1c(SCC(=O)N2CCCCC2)nc(O)cc1=O	7%	0.32µM*	44
Cc1ccc(NC(=O)COC(=O)C(CC(C)C)N2C(=O)C3CC=CCC3C2=O)c(C)c1 (stereo unspecified)	-15%	-8%	-87*
O=C(O)CCC(=O)NNC(=O)c1cccc(Br)c1	3%	1%	24
Cc1cccc(C)c1N1CCN(C(=O)N2CCOCC2)CC1	11µM*	/	/
SMILES	ALDH1A1 inh	HPGD block	PNC assembly inh
CCOc1ccc(Br)cc1S(=O)(=O)Nc1nc(CN2CCOCC2)nc2sc(C)c(C)c12	13µM*	-5%	?
CSc1nnc2c3c4c(sc3nc(-n3nc(C)cc3C)n12)COC(C)(C)C4	?	/	14
COc1ccccc1NC(=O)NS(=O)(=O)c1ccc(C)cc1	5%	4%	-110*
O=C(COc1ccccc1Cl)NCc1ccco1	-1%	-21%	9
CCOc1ccccc1NC(=O)C(=O)N/N=C/c1cc(Br)ccc1O	7%	/	/
Cn1ccs/c1=N\C(=O)Nc1ccccc1	1%	/	/
COC(=O)C1=C(C(=O)OC)[C@@H]2N(C)c3ccc(OC)cc3[C@@]23C[C@@H](C(=O)OC)N(S(=O)(=O)c2ccc(C(F)(F)F)cc2)C3=N1	9%[13.5 µM]	4%	/
O=C(c1ccco1)N1CCN(Cc2nnnn2CC2CCCO2)CC1 (stereo unspecified)	20µM*	/	/
CCNc1ncc2nc(-c3ccc(Cl)cc3)c(=O)n(-c3ccccc3)c2n1	-7%	?	/
Cc1onc(-c2ccccc2Cl)c1C(=O)OCc1cnc(Cl)s1	8%	/	/
C=CCn1c(-c2ccc(OC)c(OC)c2)n[nH]c1=S	-2%	-3%	-15
CCC(=O)N1CCc2cc(Br)cc(S(=O)(=O)N3CCCCCC3)c21	-11%	-7%	-100*
Cc1ccccc1OCC(=O)N1N=C(C(F)(F)F)CC1(O)C(C)(C)C (stereo unspecified)	14µM*	-11%	-3
CCNS(=O)(=O)c1cc(OC)c(Cl)cc1OC	?	2%	-24
Cc1ccnc(NC(c2cccnc2)c2ccc3cccnc3c2O)c1 (stereo unspecified)	10µM*	/	/
Cn1cccc1C(=O)N1CCC2(CCCN(c3cccc(-c4ccccc4)c3)C2)CC1	-14%	-20%	/
N/C(=N\OC(=O)c1ccco1)c1cccc(Br)c1	-6%	-21%	-19
CCOC(=O)Cn1nnc(-c2ccccc2)n1	2%	-13%	-100*
COc1ccc(CC2(CO)CCN(C/C=C/c3ccccc3OC)CC2)cc1	2%	/	/
COc1ccc(C)cc1NC(=O)CSc1nnnn1Cc1ccccc1	-10%	-4%	37
CC(C)c1ccc(NC(=S)Nc2ccc3[nH]c(=O)[nH]c3c2)cc1	40µM*	/	/
CCCC(=O)Nc1nc2ccc(OCC)cc2s1	-6%	-4%	27
COc1ccc(CC(=O)NC(=S)Nc2ccc(S(N)(=O)=O)cc2)cc1	-1%	-3%	?
CCOc1cc(/C=C2\NC(=S)N(c3c(C)n(C)n(-c4ccccc4)c3=O)C2=O)ccc1O	-2%	-6%	?
Cc1ccc(Nc2c(-c3ccccn3)nc3cccc(C)n23)cc1	-4%	/	/
SMILES	ALDH1A1 inh	HPGD block	PNC assembly inh
CCOC(=O)c1nn(-c2cccc(Cl)c2)c2nc(Nc3ccccc3)cc(=O)n12	-7%	-10%	-24
O=C(Nc1ccc2oc(=O)ccc2c1)c1ccc(-c2cccc([N+](=O)[O-])c2)o1	7.9µM*	/	/
O=C(COC(=O)c1ccccc1Sc1ccc(C(F)(F)F)cc1[N+](=O)[O-])NC(=O)NC1CCCC1	?	-27%	18
CN1CCN(c2ncncc2-c2ccccc2Cl)CC1	2%	/	/
COc1ccc2[nH]cc(S(=O)(=O)c3ccc(C(C)C)cc3)c(=O)c2c1	4%	/	/
O=C(C1=C(O)C(=O)N(CCc2ccccc2)C1c1cccs1)c1ccco1 (stereo unspecified)	-3%	/	/
CC(C)C[C@@H](CC(=O)N[C@@H](CCC(=O)O)CC(=O)O)NC(=O)[C@@H]1CCCC[C@H]1NC(=O)C[C@@H](NC(=O)C[C@H](Cc1ccccc1)NC(=O)[C@@H]1CCCC[C@H]1N)C(C)C	13%	-5%	/
COC(=O)NC(/C(C(=O)OC)=C(\C)NCc1ccccc1)c1cccs1 (stereo unspecified)	0%[13.5 µM]	/	/
CCOC(=O)c1c(C)[nH]c(C)c1C(=O)COc1ncnc2cc([N+](=O)[O-])ccc12	2%	/	/
Nc1nonc1NC(=O)CSc1ncccc1C(=O)O	-13%	-6%	-84*
Cc1ccccc1NC(=O)Cn1c(O)c(N=NC(=O)c2ccccc2O)c2ccccc21	-4%	-13%	14
CC(C)(C)NC(=O)C1CCN(S(=O)(=O)c2cccc(C(F)(F)F)c2)CC1	7%	/	/
O=C(O)[C@H]1[C@H]2C[C@H]3c4[nH]c5ccccc5c4CCN3C[C@@H]2CC[C@@H]1O	1%	-26%	/
O=C(N1CCN(c2ccccn2)CC1)N1c2ccccc2Sc2ccccc21	1%	-10%	-84*
Cc1onc(-c2ccccc2)c1C(=O)Nc1ccc(S(=O)(=O)N2CCCCC2)cc1	-6%	-1%	59
CCCOc1ccc(C2c3c(oc4ccccc4c3=O)C(=O)N2CCCN2CCOCC2)cc1 (stereo unspecified)	8.9µM*	-26%	0
